Values joined by “and” are separate entries in the source; they are usually repeats but may differ in a detail not shown here. Equal values may be shown once. Active and inactive are the calls of the source. Cut-off read from the data, not from the text of the source, unless noted: active = inhibition above about 80%; inactive = the rest.
Key:
[1] = galactose survival enhancers in mitochondrial complex I cybrids – cell-based, galactose medium, ATP luminescence, primary screen (AID 1645843;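 active = z-score of at least 1.8 in each of two replicates, scored against plate mean and spread of sample wells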;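 note: positive z means more ATP and so rescue of galactose-driven cybrid death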); conditions: complex I mutant cybrid cells, 72 h, stronger effect = higher value
[2] = tested on: F380Y; test: BK channel mutant inhibitors and activators – cell-based, U2OS BacMam, thallium flux, beta subunits, selectivity assay, profiling panel (AID 1259406;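 active = thallium flux through the channel raised or lowered by more than 3 SD from vehicle-only wells, actives on both sides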;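 note: initial slope of Thallos dye fluorescence rise after thallium is added; log ratio against the mean of 0.3% DMSO vehicle wells on the same plate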); conditions: U2OS BacMam BK variants, at 30 µM
[3] = tested on: F380Y/beta1; test: as above; conditions: U2OS BacMam BK variants, at 30 µM
[4] = target: NAD(+) hydrolase SARM1 (Homo sapiens) (UniProt Q6SZW1); test: blocking NAD cleavage by SARM1 SAM-TIR – cell lysate, NAD-Glo luminescence (AID 1508614;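 active = compound whose remaining NAD level is above about 45 nM, limit read from the data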;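 note: higher remaining NAD means stronger inhibition of SARM1 NADase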); conditions: SAM-TIR HEK293T lysate NADase, at 1 µM, stronger effect = higher value
Chain of NAD(+) hydrolase SARM1 (Homo sapiens) (Q6SZW1 whole entry, looked up): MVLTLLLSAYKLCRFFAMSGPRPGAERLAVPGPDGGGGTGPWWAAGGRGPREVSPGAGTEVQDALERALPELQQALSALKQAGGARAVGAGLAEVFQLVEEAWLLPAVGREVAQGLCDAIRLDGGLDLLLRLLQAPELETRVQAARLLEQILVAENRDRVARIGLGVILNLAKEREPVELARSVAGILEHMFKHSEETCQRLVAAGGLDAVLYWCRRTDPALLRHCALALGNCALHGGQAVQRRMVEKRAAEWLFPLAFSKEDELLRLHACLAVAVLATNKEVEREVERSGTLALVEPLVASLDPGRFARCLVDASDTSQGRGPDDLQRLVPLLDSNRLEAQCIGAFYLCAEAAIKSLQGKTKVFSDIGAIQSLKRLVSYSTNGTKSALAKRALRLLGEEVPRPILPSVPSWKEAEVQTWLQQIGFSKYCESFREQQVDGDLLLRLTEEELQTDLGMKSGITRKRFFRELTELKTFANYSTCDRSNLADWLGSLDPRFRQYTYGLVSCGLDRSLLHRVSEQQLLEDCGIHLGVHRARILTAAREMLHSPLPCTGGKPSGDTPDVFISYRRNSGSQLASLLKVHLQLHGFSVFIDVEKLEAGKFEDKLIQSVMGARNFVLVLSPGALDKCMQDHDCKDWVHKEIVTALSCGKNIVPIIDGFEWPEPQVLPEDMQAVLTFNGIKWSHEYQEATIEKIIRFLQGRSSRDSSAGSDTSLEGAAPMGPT

[5] = growth inhibition, single agent or in combination, cell-based, chromothripsis tumors, cisplatin or BGB combos (AID 1671449); conditions: LFS_MB_P medulloblastoma cells;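 note: cells exposed for 96 hours; 0% = vehicle DMSO and 100% = killing by high DMSO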
[6] = growth inhibition, single agent and combos, cell-based, chromothripsis tumors, cisplatin or BGB combos (AID 1671450); conditions: HDN33 neuroblastoma cells, stronger effect = higher value;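 note: cells exposed to compound for four days; 0% = vehicle DMSO and 100% = cell killing by high DMSO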
[7] = growth inhibition, single agents and combos, ICB984, cell-based, cisplatin or BGB combos, synergistic combos for chromothripsis tumors (AID 1671451; call rule not given here;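 note: cells exposed for 96 hours before readout; 0% = vehicle DMSO and 100% = killing by high DMSO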); conditions: ICB984 medulloblastoma cells, drug combinations, stronger effect = higher value
[8] = growth inhibition, single agents and combos, LFS_MB_1R, cell-based, cisplatin or BGB combos, synergistic combos for chromothripsis tumors (AID 1671452); conditions: LFS_MB_1R medulloblastoma cells, stronger effect = higher value;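 note: cells exposed for 96 hours before readout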
[9] = growth inhibition, single agents and combos, HTB85, cell-based, BGB or cisplatin IC20 combos, synergistic combos for chromothripsis tumors (AID 1671453); conditions: HTB85 osteosarcoma cells, drug combinations, stronger effect = higher value;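 note: cells exposed for 96 hours before readout; 0% = vehicle DMSO and 100% = high DMSO killing control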
[10] = growth inhibition, single agents and combos, CRL2098, cell-based, BGB or cisplatin IC20 combos, synergistic combos for chromothripsis tumors (AID 1671454); conditions: CRL2098 osteosarcoma cells, drug combinations, stronger effect = higher value;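 note: cells exposed for 96 h before readout; 0% = vehicle DMSO and 100% = killing by high DMSO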
[11] = growth inhibition, single agents and combos, HD-MB03, cell-based, BGB or cisplatin IC20 combos, synergistic combos for chromothripsis tumors (AID 1671455; in the data active = inhibition above about 83%;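 note: 0% = vehicle DMSO and 100% = high DMSO as cytotoxic control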); conditions: HD-MB03 medulloblastoma cells, stronger effect = higher value
[12] = growth inhibition, single agents and combos, UWB1.289, cell-based, BGB or cisplatin combos, synergistic combos for chromothripsis tumors (AID 1671456); conditions: UWB1.289 ovarian carcinoma cells, stronger effect = higher value;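 note: cells exposed to compound for four days; 0% = vehicle DMSO and 100% = killing by high DMSO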
[13] = growth inhibition, single agents and combos, LFS_MB_2R, cell-based, cisplatin combos, synergistic combos for chromothripsis tumors (AID 1671457); conditions: LFS_MB_2R medulloblastoma cells, stronger effect = higher value;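 note: cells exposed to compound for four days before readout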
[14] = growth inhibition, MDA-MB-436, cell-based, BGB or cisplatin combos, synergistic combos for chromothripsis tumors (AID 1671458; call rule not given here;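 note: cells exposed for 96 hours; 0% = vehicle DMSO and 100% = killing by high DMSO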); conditions: MDA-MB-436 breast carcinoma growth inhibition, drug combinations, stronger effect = higher value
[15] = UWB1.289_BRCA1 ovarian cancer growth, cell-based, BGB or cisplatin combinations (AID 1671459); conditions: UWB1.289 BRCA1 ovarian carcinoma, drug combinations, stronger effect = higher value
[16] = drug combination toxicity in non-malignant astrocytes – cell-based, BGB or cisplatin IC20 combos, cytotoxicity control for chromothriptic childhood tumor combination screen (AID 1671460); conditions: Human astrocytes, viability inhibition, drug combinations, at 0.5 µM, stronger effect = higher value;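 note: cells exposed to compounds for 96 hours before viability readout; 0% = vehicle and 100% = killing control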
[17] = BT084 cell growth, single and combined drugs, ICGC_MB145, cisplatin and BGB IC40 combos (AID 1671461); conditions: BT084 medulloblastoma cells, drug combinations, stronger effect = higher value;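 note: cells exposed to drugs for 96 hours; 0% = vehicle DMSO and 100% = high DMSO full killing control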
[18] = RCMB18 cell growth, single agent and combined, cisplatin and BGB IC40 combos (AID 1671462); conditions: RCMB18 medulloblastoma cells, stronger effect = higher value;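 note: cells exposed to compound for four days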
[19] = CRL1545 cell growth, single agent and combined, cisplatin and BGB IC20 combos (AID 1671464); conditions: CRL1545 osteosarcoma cells, stronger effect = higher value;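 note: cells exposed to compound for 96 hours before readout; 0% = vehicle DMSO and 100% = high DMSO killing control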
[20] = measured here: combination with BGB IC40, at 0.05 µM
[21] = measured here: with BGB IC20 combination, at 0.5 µM
[22] = measured here: with cisplatin IC20 combination, at 0.5 µM
[23] = measured here: combination with cisplatin, at 0.5 µM
[24] = measured here: combination with cisplatin, at 5 µM

**Q.** What does the source list for `NS(=O)(=O)Cc1noc2ccccc12`?
**A.** z-score [1]: 1.1 (inactive) and -0.005 (inactive) and 0.465 (inactive); log fold change Tl+ flux [2]: 0.00455 (inactive); log fold change Tl+ flux [3]: -0.0156 (inactive)

**Q.** Which results are given for `Nc1nc2c(ncn2COC(CO)CO)c(=O)[nH]1`?
**A.** remaining NAD [4]: 10 nM (inactive); inhibition ([5]; at 0.5 µM, stronger effect = higher value): -14.4% (inactive); inhibition ([5]; measured here: combination with BGB IC20, at 0.005 µM): -4.12%; inhibition ([5]; measured here: combination with BGB IC40, at 0.005 µM): -22.8%; inhibition [5, 20]: 1.72%; inhibition ([5]; measured here: combination with cisplatin, at 0.5 µM, stronger effect = higher value): -35.5%; inhibition ([5]; measured here: combination with cisplatin, at 5 µM, stronger effect = higher value): 126%; inhibition ([6]; BGB combo, at 5 µM): 30.5%; inhibition ([6]; at 0.5 µM): -5.69% (inactive); inhibition ([6]; cisplatin combo, at 5 µM): 55%; inhibition [6, 21]: -10.7%; inhibition [6, 22]: 0.325%; inhibition ([6]; single agent, at 5 µM): 66%; inhibition ([7]; BGB IC20 combo, at 0.005 µM): -34.3%; inhibition ([7]; BGB IC40 combo, at 0.005 µM): -7.26%; inhibition ([7]; BGB IC40 combo, at 0.05 µM): 96.7%; inhibition ([7]; at 0.5 µM): -23.8% (inactive); inhibition ([7]; cisplatin combo, at 0.05 µM): 96.7%; inhibition ([7]; cisplatin combo, at 0.5 µM): -39.7%; inhibition ([7]; cisplatin combo, at 5 µM): -4.59%; inhibition ([7]; measured here: 5 uM single agent, at 5 µM): -6.09%; inhibition ([8]; at 0.5 µM): 26.9% (inactive); inhibition [8, 20]: -58.1%; inhibition [8, 23]: 61.8%; inhibition [8, 24]: 106%; inhibition ([9]; at 0.5 µM): -13.4% (inactive); inhibition ([9]; measured here: with BGB IC20, at 0.5 µM): -37.4%; inhibition ([9]; measured here: with BGB IC20, at 5 µM): 32.5%; inhibition ([9]; measured here: with cisplatin IC20, at 0.5 µM): -11.6%; inhibition ([9]; measured here: with cisplatin IC20, at 5 µM): 68.7%; inhibition ([9]; single agent, at 5 µM): 71%; inhibition ([10]; at 0.5 µM): 2.15% (inactive); inhibition ([10]; measured here: combination with BGB at IC20, at 0.5 µM): 2.66%; inhibition ([10]; measured here: combination with cisplatin at IC20, at 0.5 µM): 0.146%; inhibition ([11]; at 0.5 µM): -7.18% (inactive); inhibition ([11]; measured here: combo with BGB at IC20, at 0.5 µM): -5.76%; inhibition ([11]; measured here: combo with cisplatin at IC20, at 0.5 µM): -11.1%; inhibition ([12]; at 0.5 µM): 8.41% (inactive); inhibition ([12]; measured here: inhibition with BGB combination, at 0.05 µM): -10.6%; inhibition ([12]; measured here: inhibition with cisplatin combination, at 0.05 µM): 1.36%; inhibition ([13]; at 0.5 µM): 1.52% (inactive); inhibition [13, 23]: 8.4%; inhibition [13, 24]: 102%; inhibition ([14]; at 0.5 µM): -1.05% (inactive); inhibition ([14]; measured here: BGB combination, at 0.5 µM): 1.08%; inhibition ([14]; measured here: BGB combination, at 5 µM): 38.9%; inhibition ([14]; measured here: cisplatin combination, at 0.5 µM): -7.9%; inhibition ([14]; measured here: cisplatin combination, at 5 µM): 51.5%; inhibition ([15]; BGB combination, concentration series, at 5 µM): 35.4%; inhibition ([15]; at 0.5 µM): 7.28% (inactive); inhibition ([15]; cisplatin combination, concentration series, at 5 µM): 66%; inhibition [16]: 19.3% (inactive); inhibition ([16]; measured here: combo with BGB IC20): 14.4%; inhibition ([16]; measured here: combo with cisplatin IC20): 21.1%; inhibition ([17]; at 0.5 µM): 25.1% (inactive); inhibition ([17]; cisplatin combination, at 0.5 µM): 43%; inhibition ([17]; cisplatin combination, at 5 µM): 103%; inhibition ([17]; measured here: BGB IC40 combination 0.05 uM, at 0.05 µM): 16.9%; inhibition ([17]; single agent, at 5 µM): 107%; inhibition ([18]; at 0.5 µM): 15.7% (inactive); inhibition ([18]; cisplatin combo, at 5 µM): 102%; inhibition ([18]; measured here: BGB IC40 combination, at 0.05 µM): 12.8%; inhibition [18, 23]: 27.1%; inhibition ([18]; single agent, at 5 µM): 88.8%; inhibition ([19]; at 0.5 µM): 44.7% (inactive); inhibition [19, 21]: 29.8%; inhibition [19, 22]: 52.1%; inhibition ([19]; single agent, at 0.05 µM): 3.9%; inhibition ([19]; single agent, at 5 µM): 93.9%; log fold change Tl+ flux [2]: -0.00258 (inactive); log fold change Tl+ flux [3]: 0.0388 (inactive)

**Q.** What does the source list for `COc1cc(C(=O)NC2CCCNC2)cc(OC)c1OC` (configuration not stated)?
**A.** z-score [1]: 0.125 (inactive); log fold change Tl+ flux [2]: -0.0595 (inactive); log fold change Tl+ flux [3]: -0.0621 (inactive)

— PubChem BioAssay
